Experimental data taken from PubChem BioAssay (NCATS).
Results filed as inconclusive are left out. Values without a mark were called inactive. Activity calls are given as the source filed them. Calls follow the shape of the dose curve; as a rule, active = well fitted curve in the direction sought with a large enough effect in the repeat runs; inconclusive = weak or mixed curves; inactive = no such curve, though single readings can be large; an effect the other way counts as inactive or inconclusive.

What follows are molecules tested against Cytochrome P450 2D6 (Homo sapiens) (UniProt P10635) (assay: Cytochrome P450 family 2 subfamily D member 6 (CYP2D6) small molecule antagonists: luciferase biochemical (cell-free) qHTS assay (AID 1645840)). Settings: P450-Glo CYP2D6 enzyme, luciferin luminescence, 1 h; series mostly up to 57.4 µM; activity change, negative = inhibition: at the top concentration.
Outline: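 P450-Glo CYP2D6 system: proluciferin substrate converted by enzyme to luciferin, read by luminescence proportional to activity. Enzyme-substrate mix with compound 10 min at room temperature, then NADPH regeneration 1 h before detection reagent.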
% is scaled to controls: 0 for no effect and ±100 for the full control effect; potency is read from the fitted curve at half-maximal effect.
Also: nearly all actives have a fitted effect of over 55% in size.

Cytochrome P450 2D6 (Homo sapiens), sequence (P10635 whole entry, looked up): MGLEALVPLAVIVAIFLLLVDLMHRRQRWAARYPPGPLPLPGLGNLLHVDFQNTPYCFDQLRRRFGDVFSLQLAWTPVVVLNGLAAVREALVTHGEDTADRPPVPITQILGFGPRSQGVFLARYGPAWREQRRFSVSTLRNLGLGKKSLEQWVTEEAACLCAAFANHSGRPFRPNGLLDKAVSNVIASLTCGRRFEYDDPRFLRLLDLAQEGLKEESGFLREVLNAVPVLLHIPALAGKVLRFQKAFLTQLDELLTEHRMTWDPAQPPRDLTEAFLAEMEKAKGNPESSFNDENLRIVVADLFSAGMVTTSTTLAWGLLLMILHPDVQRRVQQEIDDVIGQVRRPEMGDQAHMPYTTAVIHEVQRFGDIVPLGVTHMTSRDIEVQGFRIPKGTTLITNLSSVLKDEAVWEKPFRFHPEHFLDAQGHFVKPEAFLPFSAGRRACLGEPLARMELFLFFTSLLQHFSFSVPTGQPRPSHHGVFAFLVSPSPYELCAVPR

Row | SMILES | Potency | activity change, negative = inhibition [%]
1 | CN(C)c1nc(NC2CCC(NCCc3ccc(Br)cc3OC(F)(F)F)CC2)nc2ccccc12 (stereo not given) | 2.68 µM (active) | 
2 | CCOC(=O)c1cc(C#N)c(N2CCC(C(=O)NS(=O)(=O)Cc3ccccc3)CC2)nc1C |  | -1.6
3 | N#Cc1cnc2cnc(NCc3cccnc3)cc2c1Nc1ccc(F)c(Cl)c1 | 0.756 µM (active) | 
4 | O=C(Nc1nc2ccccc2n1CCc1ccccc1)c1ccccc1 |  | -4.16
5 | O=C(Nc1ccc(-c2ccncc2)cc1)N[C@H](CO)c1ccccc1 | 10.7 µM (active) | 
6 | CCN(CC)CCN(Cc1ccc(-c2ccc(C(F)(F)F)cc2)cc1)C(=O)Cn1c(SCc2ccc(F)cc2)nc(=O)c2c1CCC2 | 9.52 µM (active) | 
7 | CC(C)c1cccc2c(-c3ccccc3)cc(-c3ccc(-c4ccc(C(=O)O)cc4)[nH]3)nc12 |  | -0.193
8 | COc1cc2c(cc1OC)-c1[nH]nc(Nc3cccc(F)c3)c1C2 | 21.3 µM (active) | 
9 | CC(C)[C@@](C)(O)[C@@H]1CN(c2nc(-c3[nH]nc4ncccc34)c(F)cc2Cl)CCN1 | 0.849 µM (active) | 
10 | COc1ccc(Oc2cc(C)c(-c3csc(NC(=O)c4ccncc4)n3)c(C)c2)cc1 | 3.01 µM (active) | 
11 | CC(Oc1ccc2[nH]nc(/C=C/c3cnn(CCO)c3)c2c1)c1c(Cl)cncc1Cl (stereo not given) | 2.39 µM (active) | 
12 | CNC(=O)c1ccccc1Nc1nc(Nc2ccc(N3CCNCC3)cc2)ncc1Cl |  | -27.9
13 | Cc1ccc(-c2ccc3c(ccc4sc5c(c43)NC[C@@H](C)NC5=O)n2)cn1 |  | 4.79
14 | COc1cc(NC(=O)Nc2cccc(CNC(=O)O[C@H]3CCOC3)c2)ccc1-c1cnco1 | 0.338 µM (active) | 
15 | CCCC(=O)C1CCN(c2ncnc3c2CN(C(=O)c2ccc(-c4ccccc4)cc2)CC3)CC1 | 21.3 µM (active) | 
16 | CC(Cc1cc2c(c(C(N)=O)c1)N(CCCO)CC2)NCCOc1ccccc1OCC(F)(F)F (stereo not given) | 7.56 µM (active) | 
17 | CNC(=O)c1ccccc1Nc1nc(Nc2ccc3c(c2OC)CCCC(N2CCN(CCO)CC2)C3)ncc1Cl (stereo not given) | 15.1 µM (active) | 
18 | COc1ccc(C2(O)CCC(N3CC[C@@H](NC(=O)CNC(=O)c4cccc(C(F)(F)F)c4)C3)CC2)cn1 (stereo not given in full) | 10.7 µM (active) | 
19 | CC(=O)N1CCN(C(=O)Cc2ccc(Nc3ncc(F)c(Nc4ccc(C(=O)Nc5ccccc5Cl)cc4)n3)cc2)CC1 |  | -21.4
20 | COc1cc2nc(N3CCCC3)nc(NCCCCCN3CCCC3)c2cc1OC | 4.77 µM (active) | 
21 | CCN1CCN(Cc2ccc(NC(=O)Nc3ccc(Oc4cc(NC)ncn4)cc3)cc2C(F)(F)F)CC1 | 10.7 µM (active) | 
22 | CC(C)c1nc(-c2ccc(NC(=O)Nc3cccc(C(F)(F)F)c3)c3ccccc23)c2c(N)nccn12 | 0.0674 µM (active) | 
23 | CC(C)[C@@H](CS(=O)(=O)C(C)C)N1C(=O)[C@@](C)(CC(=O)O)C[C@H](c2cccc(Cl)c2)[C@H]1c1ccc(Cl)cc1 |  | 1.05
24 | CNS(=O)(=O)CC1CCC(N(C)c2ncnc3[nH]ccc23)CC1 (stereo not given) |  | -22.1
25 | COc1cc(O)c([C@@H](CC(=O)N2CC(C)CC(C)C2)c2ccc3c(c2)OCO3)c(OC)c1 (stereo not given in full) | 19 µM (active) | 
26 | C=C(F)c1sc(CNCCCNc2cc(=O)c3ccccc3[nH]2)c(C)c1Br | 1.07 µM (active) | 

Each molecule was assayed against Cytochrome P450 2C9 (Homo sapiens) (UniProt P11712) (assay: Cytochrome P450 family 2 subfamily C member 9 (CYP2C9) small molecule antagonists: luciferase biochemical (cell-free) qHTS assay (AID 1645842)). Settings: P450-Glo CYP2C9 enzyme assay, luciferin luminescence; series mostly up to 57.4 µM; activity change, negative = inhibition: at the top concentration.
Outline: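 P450-Glo CYP2C9 system: proluciferin substrate with enzyme in mix containing 0.4% BSA, 10 min at room temperature, then NADPH regeneration solution added and incubated 1 h at 37C. Detection reagent stopped reaction; luminescence read after 20 min as RLU.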

Cytochrome P450 2C9 (Homo sapiens), sequence (P11712 whole entry, looked up): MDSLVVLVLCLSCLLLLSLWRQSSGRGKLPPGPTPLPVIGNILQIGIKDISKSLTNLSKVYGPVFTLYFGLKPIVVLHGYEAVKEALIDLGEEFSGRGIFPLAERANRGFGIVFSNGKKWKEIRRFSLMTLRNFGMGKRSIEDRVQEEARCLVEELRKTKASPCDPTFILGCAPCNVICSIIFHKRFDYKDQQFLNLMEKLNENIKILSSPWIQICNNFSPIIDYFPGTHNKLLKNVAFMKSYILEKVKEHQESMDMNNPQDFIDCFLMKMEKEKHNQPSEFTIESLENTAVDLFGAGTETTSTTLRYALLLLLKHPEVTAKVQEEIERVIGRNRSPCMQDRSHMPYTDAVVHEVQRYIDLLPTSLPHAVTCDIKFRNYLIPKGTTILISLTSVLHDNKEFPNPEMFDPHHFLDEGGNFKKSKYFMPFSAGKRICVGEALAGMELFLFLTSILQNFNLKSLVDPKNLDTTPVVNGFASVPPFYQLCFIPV

Row | SMILES | Potency | activity change, negative = inhibition [%]
27 | O=C(c1ccccc1)c1ccc2nc(NC(=O)c3csc(C4CCN(c5ncnc6ccsc56)CC4)n3)[nH]c2c1 | 9.52 µM (active) | 
28 | COc1cccc(-c2cc(NCc3ccc4c(c3)OCO4)nc(N)n2)c1 | 2.68 µM (active) | 
29 | Cn1ncnc1COc1nn2c(-c3cc(F)ccc3F)nnc2cc1C(C)(C)C | 9.52 µM (active) | 
30 | COCCOc1ccc(N2CCN(CCn3ncc4c3nc(N)n3nc(-c5ccco5)nc43)CC2)cc1 |  | -9.23
31 | CN(CCc1ccc(Nc2ncc(-c3cccnc3)s2)cc1)Cc1ccccc1 | 12 µM (active) | 
32 | CN(c1ccccc1CNc1nc(Nc2ccc3c(c2)CC(=O)N3)ncc1C(F)(F)F)S(C)(=O)=O | 1.51 µM (active) | 
33 | CC(C)(C)c1cc(Br)cc([C@H](CC(=O)O)NC(=O)CNC(=O)c2cc(O)cc(NC3=NCC(O)CN3)c2)c1 (stereo not given in full) |  | 11.5
34 | O=C(O)c1cccc(S(=O)(=O)N2CCc3ccccc3C2)c1 |  | -1.71
35 | N#Cc1ccc2[nH]cc(CCCCN3CCN(c4ccc5oc(C(N)=O)cc5c4)CC3)c2c1 | 13.5 µM (active) | 
36 | NC(=O)c1cnc(NCCc2ccc(O)c(Cl)c2)nc1NCc1ccccc1 | 6.74 µM (active) | 
37 | Cc1c[nH]c2nccc(Oc3c(F)cc(Nc4cc(Cl)nc(N)n4)cc3F)c12 | 15.1 µM (active) | 
38 | CCCCCCOc1cc2c(cc1N(C)c1ncc(C(=O)O)cn1)C(C)(C)CCC2(C)C |  | -2.46
39 | CCS(=O)(=O)N1CCN(c2ccc(Nc3ncc(C(N)=O)c(NC4CC4)n3)cc2)CC1 | 19 µM (active) | 
40 | CN(C)c1nc(NC2CCC(NCCc3ccc(Br)cc3OC(F)(F)F)CC2)nc2ccccc12 (stereo not given) | 7.56 µM (active) | 
41 | CCOC(=O)c1cc(C#N)c(N2CCC(C(=O)NS(=O)(=O)Cc3ccccc3)CC2)nc1C | 2.68 µM (active) | 
42 | N#Cc1cnc2cnc(NCc3cccnc3)cc2c1Nc1ccc(F)c(Cl)c1 | 1.2 µM (active) | 
43 | O=C(Nc1nc2ccccc2n1CCc1ccccc1)c1ccccc1 | 8.49 µM (active) | 
44 | O=C(Nc1ccc(-c2ccncc2)cc1)N[C@H](CO)c1ccccc1 | 10.7 µM (active) | 
45 | CCN(CC)CCN(Cc1ccc(-c2ccc(C(F)(F)F)cc2)cc1)C(=O)Cn1c(SCc2ccc(F)cc2)nc(=O)c2c1CCC2 | 23.9 µM (active) | 
46 | CC(C)c1cccc2c(-c3ccccc3)cc(-c3ccc(-c4ccc(C(=O)O)cc4)[nH]3)nc12 | 7.56 µM (active) | 

Row | SMILES | Potency | activity change, negative = inhibition [%]
47 | COc1cc2c(cc1OC)-c1[nH]nc(Nc3cccc(F)c3)c1C2 | 8.49 µM (active) | 
48 | CC(C)[C@@](C)(O)[C@@H]1CN(c2nc(-c3[nH]nc4ncccc34)c(F)cc2Cl)CCN1 | 12 µM (active) | 
49 | COc1ccc(Oc2cc(C)c(-c3csc(NC(=O)c4ccncc4)n3)c(C)c2)cc1 | 4.77 µM (active) | 
50 | CC(Oc1ccc2[nH]nc(/C=C/c3cnn(CCO)c3)c2c1)c1c(Cl)cncc1Cl (stereo not given) | 0.536 µM (active) | 
51 | CNC(=O)c1ccccc1Nc1nc(Nc2ccc(N3CCNCC3)cc2)ncc1Cl | 6.01 µM (active) | 
52 | Cc1ccc(-c2ccc3c(ccc4sc5c(c43)NC[C@@H](C)NC5=O)n2)cn1 |  | -27.1
53 | COc1cc(NC(=O)Nc2cccc(CNC(=O)O[C@H]3CCOC3)c2)ccc1-c1cnco1 | 0.0379 µM (active) | 
54 | CCCC(=O)C1CCN(c2ncnc3c2CN(C(=O)c2ccc(-c4ccccc4)cc2)CC3)CC1 | 3.01 µM (active) | 
55 | CC(Cc1cc2c(c(C(N)=O)c1)N(CCCO)CC2)NCCOc1ccccc1OCC(F)(F)F (stereo not given) |  | -18.9
56 | CNC(=O)c1ccccc1Nc1nc(Nc2ccc3c(c2OC)CCCC(N2CCN(CCO)CC2)C3)ncc1Cl (stereo not given) |  | -15.5
57 | COc1ccc(C2(O)CCC(N3CC[C@@H](NC(=O)CNC(=O)c4cccc(C(F)(F)F)c4)C3)CC2)cn1 (stereo not given in full) |  | -25.6
58 | CC(=O)N1CCN(C(=O)Cc2ccc(Nc3ncc(F)c(Nc4ccc(C(=O)Nc5ccccc5Cl)cc4)n3)cc2)CC1 | 0.477 µM (active) | 
59 | COc1cc2nc(N3CCCC3)nc(NCCCCCN3CCCC3)c2cc1OC |  | -0.841
60 | CCN1CCN(Cc2ccc(NC(=O)Nc3ccc(Oc4cc(NC)ncn4)cc3)cc2C(F)(F)F)CC1 |  | 18.2
61 | CC(C)c1nc(-c2ccc(NC(=O)Nc3cccc(C(F)(F)F)c3)c3ccccc23)c2c(N)nccn12 | 0.301 µM (active) | 
62 | CC(C)[C@@H](CS(=O)(=O)C(C)C)N1C(=O)[C@@](C)(CC(=O)O)C[C@H](c2cccc(Cl)c2)[C@H]1c1ccc(Cl)cc1 | 15.1 µM (active) | 
63 | CNS(=O)(=O)CC1CCC(N(C)c2ncnc3[nH]ccc23)CC1 (stereo not given) |  | 18.7
64 | COc1cc(O)c([C@@H](CC(=O)N2CC(C)CC(C)C2)c2ccc3c(c2)OCO3)c(OC)c1 (stereo not given in full) | 1.34 µM (active) | 
65 | C=C(F)c1sc(CNCCCNc2cc(=O)c3ccccc3[nH]2)c(C)c1Br | 2.13 µM (active) | 
